S2 tox – reduces viability in counter-screen for ATXN expression inhibitors | S2 cells (HEK-293 line with an ATXN2-luciferase reporter) viability, CellTiter-Fluor protease fluorescence, 24 h | Potency, µM (highest dose often 56.7 µM), usual class: cytotoxic | actives 0.49% (n = 400,000); further: nearly all actives have a fitted effect of over 40% in size
MCF10A rerep – induces DNA re-replication in MCF 10a normal breast cells. actives 2.9% (n = 350,000). MCF 10A DNA re-replication, Hoechst nuclear intensity, 48 h. Potency, µM (highest dose often 46.1 µM), hits mostly activators; further: nearly all actives have a fitted effect of over 50% in size
SW480 rerep – induces DNA re-replication in SW480 colon adenocarcinoma cells; AID 624297; Potency, µM (top dose mostly 46.1 µM), usual class: activators; actives 1.8% (n = 340,000); SW480 DNA re-replication, Hoechst DNA content imaging, 48 h; further: nearly all actives have a fitted effect of over 55% in size
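Per well, 250 cells were exposed to pinned compound for 48 hr. Nuclear DNA was visualised with Hoechst (40 min, 37 C) and total object intensity recorded by fluorescence scanning.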
ATXN2 expr inh – reduces ATXN2 reporter expression in HEK-293 cells. HEK-293 ATXN2-luciferase reporter, luminescence, 24 h. Potency, µM (top dose mostly 57 µM), usual class: inhibitors. actives 0.72% (n = 360,000). AID 1745845; further: nearly all actives have a fitted effect of over 55% in size
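qHTS (up to 57 uM final) was run with 24 h compound exposure of reporter cells at 37 °C. Each well was multiplexed: SteadyGlo luminescence measured ATXN2-luciferase expression after a fluorogenic Gly-Phe-AFC viability readout (25 uM final).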
PINK1 modulator – modulators of PINK1 expression. Potency, µM (doses to about 76.6 µM), usual class: activators. PINK1 immunofluorescence, high-content cytometry, 24 h. actives 0.2% (n = 410,000); active means well fitted activation curve with a large enough effect; inconclusive means small, poorly fitted or top-dose-only effect; cell line not stated here; further: nearly all actives have a fitted effect of over 65% in size
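Readout is PINK1 immunofluorescence, quantified alongside mitochondrial, cell and nuclear markers by laser-scanning microplate cytometry. Cells from a stable line were exposed to compound titrations (5 concentrations) for 24 hours, with CCCP controls.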
IL-1B inflam inh – blocks inflammasome-driven IL-1 beta release. THP-1 LPS/ATP IL-1B secretion, AlphaLISA, 16 h; active compounds read low. activity change, % at 57.5 µM. actives 4.7% (n = 360,000); in the data active means activity change below about -50%; inconclusive means mostly about -30% to -49%
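Secreted IL-1B measured by AlphaLISA bead assay after 16 h compound exposure of THP-1 cells; compounds (final up to 57.5 uM) added 1 h before LPS (250 ng/mL) and ATP (1.25 mM) stimulation; lower signal means less secretion.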
Numbers stand for hits; – = inactive; ? = inconclusive; · = no result shown; [ ] = remark or other dose. A selection: hits, their analogues and other compounds. The true share with any hit is near 7.1%. Unless noted, the call rests on the fitted dose curve; in most records, active means well fitted curve in the direction sought with a large enough effect; inconclusive means small, poorly fitted or top-dose-only effect, or another doubt; inactive means no such curve, though single readings can be large; an effect the other way counts as inactive or inconclusive.

SMILES	S2 tox	MCF10A rerep	SW480 rerep	ATXN2 expr inh	PINK1 modulator	IL-1B inflam inh
COc1ccc(C)cc1S(=O)(=O)N1CCN(C(=O)c2ncoc2-c2ccc(C)cc2)CC1	–	?	–	–	–	-53
COc1ccccc1CNc1ncnc2sc(C(=O)N(C)C(C)C)c(C)c12	?	·	·	·	–	·
Cc1nn(-c2ccc(F)cc2)c(Cl)c1/C=C/C(=O)OCC(=O)Nc1c(F)c(F)c(F)c(F)c1F	–	?	–	–[11.3 µM]	–	–
O=C(NNC(=S)Nc1ccc(F)cc1)c1ccccc1OC(F)F	–	–	–	–	–	–
COc1ccc2nc(NC(=O)c3ccccc3F)sc2c1	–	–	–	·	–	–
CSc1ccc(CNC(=O)c2ccccc2NC(=O)c2nsc3ccccc23)cc1	–	·	·	–	–	·
Cc1cc(NC(=O)CS(=O)(=O)c2cn(Cc3cccc(Br)c3)c3ccccc23)no1	?	·	·	?	–	-54.3
O=C(N/N=C/c1cc([N+](=O)[O-])ccc1O)c1c[nH]c2ccccc12	–	–	–	14µM	35µM	–
N#C/C(=N\Nc1ccccc1Cl)C(=O)c1ccccc1	?	–	–	–	?	–
O=C(c1cccc(F)c1)N1CCc2ccccc21	–	0.18µM	–	–	·	–
Cc1ccc(NC(=O)/C=C\C(=O)O)c([N+](=O)[O-])c1	–	–	–	–	–	–
C=CCn1c(=O)c2c3c(sc2n2c(Nc4ccccc4)nnc12)CCCC3	–	–	–[9.22 µM]	–	–	–
Cn1cc(/C=N/n2cnc3scc(-c4ccccc4)c3c2=O)c2ccccc21	?	?	15µM	–	–	–
Clc1cccc(Cl)c1CNCCCSc1ncccn1	–	–	–	·	–	–
CCC(Sc1ncc(S(=O)(=O)c2ccc(C)cc2)c(=O)[nH]1)C(=O)Nc1cc(C)ccc1C (centres undefined)	–	·	·	–	–	·
CC(=O)N1CCc2cc(CNS(=O)(=O)c3ccc(F)cc3)ccc21	·	·	·	·	–	·
CC(=O)c1ccc(NC(=O)c2nn(C)c3c2COc2ccccc2-3)cc1	·	·	·	·	–	·
OC[C@@H]1[C@@H](c2ccc(F)cc2)C(c2cccc(Cl)c2)=NN1c1ccccc1	·	0.58µM	0.13µM	?	–	?
CN(C)CCOCCOc1ccc(Cl)cc1C(C)(C)C	–	–	?	–	–	-56
COc1cc(C(=O)NCCCN(C)C)ccc1OCC(=O)Nc1cccc(C(F)(F)F)c1	?	?	?	?	–	-53
CCn1c(-c2ccccc2F)nc2cc(NC(C)=O)cc(C(=O)N(C)Cc3ccccn3)c21	–	·	·	·	–	·
Cc1ccc(C(C)C)c(OCC(=O)NCC(c2cccs2)N2CCOCC2)c1 (centres undefined)	–	?	–	–	–	?
Cc1nc2sc(C(=O)Nc3ccccc3Cc3ccccc3)c(C)c2c(=O)[nH]1	?	5.8µM	–	·	–	–
CC(NCC(O)COC1CCC(C(C)(C)C)CC1)c1ccccc1 (centres undefined)	·	?	–	·	–	-67
CCOC(=O)/C=c1\s/c(=C\c2ccc3cc(OC)ccc3c2)c(=O)n1CC(=O)NCC1CCCO1 (centres undefined)	–	11.6µM	–	?	–	–
SMILES	S2 tox	MCF10A rerep	SW480 rerep	ATXN2 expr inh	PINK1 modulator	IL-1B inflam inh
Cc1c(Cc2ccccc2)c(=O)oc2cc(OCC(=O)NCC3CCC(C(=O)O)CC3)ccc12 (centres undefined)	–	–	–	–	–	–
CC[n+]1c(/C=C(\C)SC)sc2ccccc21	–	–	–	–	–	–
Cc1cccc(-n2cc(-c3ccccc3)c3c(NC(C)C)ncnc32)c1	·	·	·	·	–	·
O=C1CC(c2ccc(Cl)cc2)CC(=O)N1	–	·	·	–	·	·
Cc1ccc(CNC(=O)C2CCN(S(=O)(=O)c3cc(-c4noc(C)n4)ccc3C)CC2)cc1	–	·	·	–	–	·
CCn1cc(C(=O)O)c(=O)c2cc(F)c(N3CCN(S(=O)(=O)c4ccc(NC(=O)OC)cc4)CC3)cc21	–	–	–	–	32µM	–
O=C(O)c1cccc2c1C(=O)c1cc([N+](=O)[O-])ccc1-2	–	?	–	–	–	–
CCCCn1c(C(C)NC(=O)c2ccccc2)nc2ccccc21 (centres undefined)	–	·	·	–	–	·
Cc1cc(C(=O)CCl)c(C)n1CCc1ccc(F)cc1	·	?	–	?	–	-58.2
CCOc1ccc(-c2nonc2NC(=O)c2oc3c(C)c(C)ccc3c2C)cc1OCC	–	·	·	–	–	·
CCN(c1ccccc1)S(=O)(=O)c1ccc(NC(=O)c2nc(S(C)(=O)=O)ncc2Cl)cc1	·	?	5.2µM	13µM	–	-97
Cc1cc(C)c2nc(NCCCNC(=S)NCCCN(C)C)c(C#N)cc2c1	·	18.4µM	11.6µM	?	–	–
Cc1cc(C)c(C#N)c(SCC(=O)Nc2nnc(-c3ccccc3)s2)n1	–	10.3µM	–	–	–	–
CCOC(=O)N1CCN=C1SCc1ccc(C(F)(F)F)cc1	–	–	–	–	–	-82
CC(=O)[C@]1(O)Cc2c(O)c3c(c(O)c2[C@@H](O[C@H]2C[C@H](N)[C@H](O)[C@H](C)O2)C1)C(=O)c1c(O)cccc1C3=O	·	–	–	·	·	·
COc1ccc(CC2(CO)COc3ccccc3C2=O)cc1 (centres undefined)	–	?	16µM	–	–	–
CCCCCCCCN1C(=O)[C@H](CC(=O)NCCCOCCCC)C[C@@]2(C(=O)OC)CCCCC=C12	?	·	·	?	–	-77.6
CCCCCCCC[n+]1c(C)n(-c2ccccc2)c2ccc(NC(C)=O)cc21	–	–	–	–	–	-103
Cc1cc(C)nc(NC(=O)/C=C/c2ccc(Cl)cc2Cl)c1	–	?	–	–	?	-53
Cc1cc(C)cc(NC(=O)c2cc(S(=O)(=O)N3CCCC3)ccc2F)c1	–	·	·	–	–	·
Cc1cc2c(C)nc3ccccc3c2o1	–	–	–	–	–	–
CC(=O)c1cc(-c2ccc(F)cc2)n(CC(=O)NCc2ccc(C)cc2)c1C	·	·	·	·	–	·
CC1=CN2C(=N)/C(=C/c3ccc(Sc4ccc(C)cc4)o3)C(=O)N=C2S1	–	?	?	–	–	-58.4
O=C(Nc1nnc([C@@H]2C[C@H](O)[C@@H](CO)O2)s1)c1c(F)cccc1F	–	·	·	–	–	-56
COc1ccc(Cn2c(=O)c3[nH]cnc3n(-c3ccccc3C)c2=O)cc1	?	16.4µM	16.4µM	–	–	–
Cc1ccc(C(NC(=O)NCCCN2CCOCC2)=C(Cl)Cl)cc1F	–	?	?	–	–	-51
CCOc1ccc(C(=O)CC(C(=O)O)N2CCCCC2)cc1 (centres undefined)	–	?	?	–	–	-57
COc1ccc(Cl)cc1NC(=O)N1CCC(CN2CCc3ccccc3C2)CC1	·	·	·	·	–	·
Nc1c(C(=O)NCc2ccc3c(c2)OCO3)c2nc3ccccc3nc2n1CCCN1CCOCC1	–	–	?	?	–	-98
